# Experimental data taken from ChEMBL document CHEMBL3988442, “University of Dundee, Small-Polar-MMV Screening Library” (2021).
# For some of these results: Results with a measured potency or affinity are listed apart.
# Columns and labels:
# Set-up in all cases: scale not given: direction of the effect not stated beside the values
# [1] = target: Protein translocase subunit SecA (Escherichia coli (strain K12)) (UniProt P10408); assay: Assay to Identify E. coli SecA ATPase Inhibitors; type: functional; settings: 30 µM
# [2] = target: T1, Ubiquitin-activating enzyme e1, putative (Leishmania donovani (strain BPK282A1)) (UniProt E9BSI1); assay: Leishmania donovani Ubiquitin Activating Enzyme (LdE1); type: functional; settings: 30 µM
# T1 sequence (whole entry): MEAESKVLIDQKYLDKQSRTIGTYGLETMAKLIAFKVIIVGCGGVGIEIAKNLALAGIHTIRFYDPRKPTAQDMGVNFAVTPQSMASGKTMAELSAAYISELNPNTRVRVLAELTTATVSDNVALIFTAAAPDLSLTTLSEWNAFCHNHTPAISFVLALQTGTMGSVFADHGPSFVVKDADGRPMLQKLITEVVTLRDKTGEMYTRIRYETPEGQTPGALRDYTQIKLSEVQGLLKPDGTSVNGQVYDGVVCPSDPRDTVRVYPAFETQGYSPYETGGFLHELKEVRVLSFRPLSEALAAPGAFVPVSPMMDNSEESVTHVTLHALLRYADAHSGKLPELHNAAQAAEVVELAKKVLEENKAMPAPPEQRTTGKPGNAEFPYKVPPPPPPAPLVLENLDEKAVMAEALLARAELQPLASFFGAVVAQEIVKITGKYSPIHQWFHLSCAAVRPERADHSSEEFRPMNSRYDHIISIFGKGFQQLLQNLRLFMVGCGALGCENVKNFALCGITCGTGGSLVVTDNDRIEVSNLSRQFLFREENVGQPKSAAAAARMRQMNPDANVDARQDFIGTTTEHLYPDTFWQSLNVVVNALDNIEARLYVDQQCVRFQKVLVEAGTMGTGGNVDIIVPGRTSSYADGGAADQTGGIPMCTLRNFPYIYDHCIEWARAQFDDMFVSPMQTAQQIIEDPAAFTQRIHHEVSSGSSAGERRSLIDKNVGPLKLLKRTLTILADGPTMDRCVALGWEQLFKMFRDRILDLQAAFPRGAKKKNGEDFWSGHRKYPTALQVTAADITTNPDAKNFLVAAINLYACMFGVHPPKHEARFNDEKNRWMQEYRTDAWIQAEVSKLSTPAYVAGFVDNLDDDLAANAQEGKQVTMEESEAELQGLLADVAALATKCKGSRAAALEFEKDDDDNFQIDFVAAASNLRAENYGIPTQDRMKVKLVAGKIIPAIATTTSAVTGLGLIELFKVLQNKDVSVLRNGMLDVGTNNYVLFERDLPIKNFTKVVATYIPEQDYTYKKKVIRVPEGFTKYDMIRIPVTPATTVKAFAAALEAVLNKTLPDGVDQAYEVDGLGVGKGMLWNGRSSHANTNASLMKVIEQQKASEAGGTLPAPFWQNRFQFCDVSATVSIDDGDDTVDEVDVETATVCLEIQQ
# [3] = target: AMP-activated protein kinase, AMPK (Homo sapiens) (UniProt P54646+O43741+P54619+Q9UGJ0+Q9Y478+Q13131+Q9UGI9); assay: AMP-dependent Kinase enzyme assay. An in vitro enzyme assay that detects ADP turnover that is directly proportional to AMPK activity. This uses naive AMPK that is activated during the assay with MK-8722; type: functional; settings: 30 µM
# [4] = target: Sialic acid-binding Ig-like lectin 9 (Homo sapiens) (UniProt Q9Y336); assay: Hs-Siglec9 ALPHAscreen SOP 20170721; settings: 10 µM
# [5] = system: Trypanosoma cruzi; assay: Trypanosoma cruzi phosphomannomutase and mannose-1-phosphate guanylyltransferase assay; type: functional; settings: 10 µM
# [6] = target: T2, Arginase-2, mitochondrial (Homo sapiens) (UniProt P78540); assay: in vitro enzyme assay to detect the production of urea directly proportional to the activity of Arginase II; type: functional; settings: 33.3 µM; also: in the data most compounds retested in dose-response had high values
# T2 sequence (whole entry): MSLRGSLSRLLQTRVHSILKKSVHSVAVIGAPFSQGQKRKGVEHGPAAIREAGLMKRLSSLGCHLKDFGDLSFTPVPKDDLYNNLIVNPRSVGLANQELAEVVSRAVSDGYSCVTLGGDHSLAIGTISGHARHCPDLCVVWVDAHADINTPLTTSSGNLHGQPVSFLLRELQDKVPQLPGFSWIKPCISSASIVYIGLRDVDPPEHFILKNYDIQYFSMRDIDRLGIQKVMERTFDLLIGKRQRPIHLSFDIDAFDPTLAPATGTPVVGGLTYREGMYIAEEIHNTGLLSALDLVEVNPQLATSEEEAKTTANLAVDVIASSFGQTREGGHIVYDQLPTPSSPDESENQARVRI
# [7] = target: T3, Proteasome subunit beta (Trypanosoma cruzi) (UniProt O96673); assay: Trypanosoma cruzi proteasome chymotrypsin-like activity (TcProtChymo) assay.; also: in the data most compounds retested in dose-response had high values; type: functional; settings: 9.37 µM
# T3 sequence (whole entry): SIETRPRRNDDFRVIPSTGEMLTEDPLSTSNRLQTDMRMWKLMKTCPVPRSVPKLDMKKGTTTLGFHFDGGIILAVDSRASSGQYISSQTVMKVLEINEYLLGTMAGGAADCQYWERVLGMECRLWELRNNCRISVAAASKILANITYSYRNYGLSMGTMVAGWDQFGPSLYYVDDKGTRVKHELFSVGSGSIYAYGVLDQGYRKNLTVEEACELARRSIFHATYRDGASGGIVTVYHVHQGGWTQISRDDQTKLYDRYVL
# [8] = species on record: Homo sapiens; assay: To identify inhibition of the IFN signalling (Jak-Stat) pathway via expression of an eGFP reporter gene under the control of an IFN-stimulated response element (ISRE) containing MxA promoter.; type: functional; settings: 30 µM
# [9] = target: T4, Tyrosyl-tRNA synthetase, putative (Trypanosoma cruzi (strain CL Brener)) (UniProt Q4DSP6); assay: Trypanosoma cruzi tyrosyl tRNA synthetase (TcYRS) _High Tyrosine SOP; type: functional; settings: 30 µM; also: in the data most compounds retested in dose-response had high values
# T4 sequence (whole entry): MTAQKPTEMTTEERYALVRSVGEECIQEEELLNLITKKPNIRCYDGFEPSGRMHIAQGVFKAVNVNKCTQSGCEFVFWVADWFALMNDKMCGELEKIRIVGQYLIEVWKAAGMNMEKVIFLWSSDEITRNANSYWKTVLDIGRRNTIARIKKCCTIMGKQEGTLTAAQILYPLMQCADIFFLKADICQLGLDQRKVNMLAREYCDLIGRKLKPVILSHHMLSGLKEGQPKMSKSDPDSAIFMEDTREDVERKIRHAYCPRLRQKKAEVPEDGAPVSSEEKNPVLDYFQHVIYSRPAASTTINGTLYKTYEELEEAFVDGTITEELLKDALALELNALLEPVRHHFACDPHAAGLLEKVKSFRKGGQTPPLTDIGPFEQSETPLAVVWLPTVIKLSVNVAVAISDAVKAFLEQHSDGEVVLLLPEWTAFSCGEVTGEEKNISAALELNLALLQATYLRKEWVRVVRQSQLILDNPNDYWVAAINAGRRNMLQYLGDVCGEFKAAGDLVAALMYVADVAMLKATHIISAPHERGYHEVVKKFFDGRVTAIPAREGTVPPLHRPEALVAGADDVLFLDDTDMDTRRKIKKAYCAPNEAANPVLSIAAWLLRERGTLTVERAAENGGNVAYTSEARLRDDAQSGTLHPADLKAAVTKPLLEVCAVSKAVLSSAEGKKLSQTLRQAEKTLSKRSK
# [10] = target: T4, Tyrosyl-tRNA synthetase, putative (Trypanosoma cruzi (strain CL Brener)); assay: Trypanosoma cruzi tyrosyl tRNA synthetase (TcYRS) SOP; type: functional; settings: 30 µM
# [11] = target: Chromo domain-containing protein 1 (Saccharomyces cerevisiae (strain ATCC 204508 / S288c) (Baker's yeast)) (UniProt P32657); assay: ScCHD-1 Enzyme Inhibition Assay; type: functional; settings: 30 µM; also: in the data most compounds retested in dose-response had high values
# Chain of Chromo domain-containing protein 1 (Saccharomyces cerevisiae (strain ATCC 204508 / S288c) (Baker's yeast)) (P32657 whole entry, the tested form may be a part): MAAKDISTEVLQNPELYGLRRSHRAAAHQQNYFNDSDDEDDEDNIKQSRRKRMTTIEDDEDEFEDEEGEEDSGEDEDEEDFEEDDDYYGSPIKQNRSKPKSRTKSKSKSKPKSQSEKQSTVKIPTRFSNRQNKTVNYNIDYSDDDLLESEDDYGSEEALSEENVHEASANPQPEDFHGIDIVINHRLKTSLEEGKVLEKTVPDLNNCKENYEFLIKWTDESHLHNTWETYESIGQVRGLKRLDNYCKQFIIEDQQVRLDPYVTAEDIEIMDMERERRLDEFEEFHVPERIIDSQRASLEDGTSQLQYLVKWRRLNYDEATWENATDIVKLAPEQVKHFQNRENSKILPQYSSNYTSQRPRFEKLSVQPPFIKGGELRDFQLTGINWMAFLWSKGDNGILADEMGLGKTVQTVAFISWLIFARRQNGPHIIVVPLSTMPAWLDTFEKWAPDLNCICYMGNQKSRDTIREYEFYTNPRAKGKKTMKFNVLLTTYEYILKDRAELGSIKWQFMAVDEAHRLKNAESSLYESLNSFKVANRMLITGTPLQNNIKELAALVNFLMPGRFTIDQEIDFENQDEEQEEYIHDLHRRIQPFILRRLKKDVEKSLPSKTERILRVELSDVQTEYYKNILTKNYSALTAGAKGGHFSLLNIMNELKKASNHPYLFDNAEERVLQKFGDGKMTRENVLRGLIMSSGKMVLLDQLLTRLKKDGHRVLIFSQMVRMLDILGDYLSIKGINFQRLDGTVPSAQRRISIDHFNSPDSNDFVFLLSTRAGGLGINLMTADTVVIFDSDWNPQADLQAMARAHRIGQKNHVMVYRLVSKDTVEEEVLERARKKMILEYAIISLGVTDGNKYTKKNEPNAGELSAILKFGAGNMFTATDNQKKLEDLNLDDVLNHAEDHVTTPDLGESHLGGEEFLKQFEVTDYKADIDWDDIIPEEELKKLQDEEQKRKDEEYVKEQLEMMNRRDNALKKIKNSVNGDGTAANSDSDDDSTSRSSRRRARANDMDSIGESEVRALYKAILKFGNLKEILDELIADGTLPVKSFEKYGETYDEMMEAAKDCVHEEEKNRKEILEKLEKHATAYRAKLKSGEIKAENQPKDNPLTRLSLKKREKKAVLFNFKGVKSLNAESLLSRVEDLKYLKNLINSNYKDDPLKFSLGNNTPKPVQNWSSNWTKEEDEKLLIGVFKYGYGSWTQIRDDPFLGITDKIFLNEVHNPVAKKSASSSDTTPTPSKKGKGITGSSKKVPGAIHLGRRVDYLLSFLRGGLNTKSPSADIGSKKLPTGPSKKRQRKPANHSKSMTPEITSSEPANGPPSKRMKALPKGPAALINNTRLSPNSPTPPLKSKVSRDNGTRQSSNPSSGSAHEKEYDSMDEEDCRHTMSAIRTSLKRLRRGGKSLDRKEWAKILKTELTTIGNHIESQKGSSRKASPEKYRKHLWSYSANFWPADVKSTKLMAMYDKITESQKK
# Chain of Sialic acid-binding Ig-like lectin 9 (Homo sapiens) (Q9Y336 whole entry): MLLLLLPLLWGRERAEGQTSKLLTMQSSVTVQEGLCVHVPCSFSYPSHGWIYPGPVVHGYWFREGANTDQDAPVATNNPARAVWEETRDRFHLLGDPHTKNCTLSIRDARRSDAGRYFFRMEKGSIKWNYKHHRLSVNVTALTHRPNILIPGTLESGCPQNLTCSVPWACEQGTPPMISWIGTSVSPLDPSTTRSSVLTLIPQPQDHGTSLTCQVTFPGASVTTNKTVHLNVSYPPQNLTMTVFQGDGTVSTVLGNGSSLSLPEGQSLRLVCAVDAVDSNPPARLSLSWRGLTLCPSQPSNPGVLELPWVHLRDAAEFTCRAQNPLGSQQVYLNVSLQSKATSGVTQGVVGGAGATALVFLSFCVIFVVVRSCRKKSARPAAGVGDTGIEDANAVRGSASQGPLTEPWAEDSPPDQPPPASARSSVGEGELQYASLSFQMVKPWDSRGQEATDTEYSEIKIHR
# Chain of Protein translocase subunit SecA (Escherichia coli (strain K12)) (P10408 whole entry): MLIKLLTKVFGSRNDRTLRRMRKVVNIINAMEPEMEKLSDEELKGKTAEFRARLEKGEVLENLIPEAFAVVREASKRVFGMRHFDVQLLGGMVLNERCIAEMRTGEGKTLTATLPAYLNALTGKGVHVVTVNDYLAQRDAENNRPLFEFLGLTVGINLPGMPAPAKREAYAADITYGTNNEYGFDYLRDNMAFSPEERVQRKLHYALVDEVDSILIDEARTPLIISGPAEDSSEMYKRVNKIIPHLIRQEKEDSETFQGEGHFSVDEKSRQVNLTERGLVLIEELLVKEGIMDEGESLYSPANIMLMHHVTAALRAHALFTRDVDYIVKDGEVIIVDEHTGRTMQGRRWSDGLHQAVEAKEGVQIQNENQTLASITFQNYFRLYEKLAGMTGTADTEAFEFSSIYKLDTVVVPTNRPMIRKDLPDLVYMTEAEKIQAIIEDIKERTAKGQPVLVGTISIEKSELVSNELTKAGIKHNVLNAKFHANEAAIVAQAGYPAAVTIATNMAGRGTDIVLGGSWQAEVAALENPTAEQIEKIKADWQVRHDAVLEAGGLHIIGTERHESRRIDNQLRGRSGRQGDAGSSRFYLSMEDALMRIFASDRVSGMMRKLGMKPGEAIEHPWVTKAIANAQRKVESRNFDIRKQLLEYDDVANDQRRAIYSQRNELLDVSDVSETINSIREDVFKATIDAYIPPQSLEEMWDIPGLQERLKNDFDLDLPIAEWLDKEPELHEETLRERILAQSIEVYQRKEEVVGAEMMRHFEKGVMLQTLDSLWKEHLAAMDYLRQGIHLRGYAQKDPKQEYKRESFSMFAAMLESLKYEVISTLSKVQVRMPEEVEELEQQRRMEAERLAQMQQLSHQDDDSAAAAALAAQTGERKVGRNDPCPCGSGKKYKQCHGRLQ
Structure (SMILES),Percent Effect [1] [%],Percent Effect [2] [%],Percent Effect [3] [%],Percent Effect [4] [%],Percent Effect [5] [%],Percent Effect [6] [%],Percent Effect [7] [%],Percent Effect [8] [%],Percent Effect [9] [%],Percent Effect [10] [%],Percent Effect [11] [%]
CCc1ccccc1-n1nnc(C(=O)O)c1-c1ccccn1,-2.26,13.2,1.03,-0.0352,1.85,1.18,23.5,-17.6,4.25,13,-6.21
CN(C)c1ncccc1CNC(=O)N1CCCC1c1ccsc1 (configuration not stated),-9.33,18.2,-4.46,4.94,-2.43,0.712,2.2,1.32,5.83,14.6,-6.19
CN(c1ccc(C(C)(C)C)cc1)S(=O)(=O)c1cc(C(=O)O)cs1,-2.58,-2.7,-8.07,8.29,-3.11,2.4,-1.08,-8.15,-1.48,1.24,1.18
CC(C)N(C)Cc1cn2c(n1)CN(C(=O)Cc1ccsc1)CC2,-5.71,2.74,3.83,1.25,-2.78,-2,7.28,-1.74,5.21,6.17,-0.437
CC(C(N)=O)N(C)CCCc1cc(-c2ccccc2)no1 (configuration not stated),-2.48,13.5,3.69,0.652,-9.75,-0.185,7.54,10.5,5.94,13.4,-3.63
Cc1ccc(C2COCCN2C(=O)c2ccc(CN(C)C)cc2)o1 (configuration not stated),-0.657,-5.33,-1.26,2.6,-1.85,2.08,4.01,0.868,1.64,1.24,-0.0158
CSc1nccn1-c1cccc(C(=O)NCC2CC2)c1,-4.93,7.89,0.0421,2.24,6.82,-1.44,3.13,2.37,5.42,13.6,2.32
Cc1ccccc1CS(=O)(=O)NCCCN1CCCCC1,-6.3,5.33,6.44,24.2,0.292,2.6,6.63,7.26,1.64,3.7,-2.2
O=C(NCc1ccccn1)[C@@H]1CCO[C@@H]2CCN(Cc3ccoc3)C[C@H]21,-4.59,8.11,7.22,-2.83,-3.03,0.955,17.5,3.21,4.32,15.4,-2.07
Cc1ccc(-c2cc(CNC(=O)N3CCOC(C)C3)on2)cc1 (configuration not stated),0.724,8.11,7.2,-10.1,-4.92,3.88,7.54,20.6,6.93,13.4,-5.48
CCCS(=O)(=O)N1CCC2(CN(c3ccsc3)C(=O)CN2C)C1 (configuration not stated),-3.95,8.11,-1,-0.171,2.34,5.83,10.6,-4.15,9.9,6.1,-1.58
Cn1ccnc1CN1CCC2(CC1)CN(CC1CC1)C(=O)CO2,-1.66,0,7.96,-0.145,-0.296,-1.94,0.522,12.5,4.23,8.97,90.8
COc1ccc(Cl)cc1NCC(=O)NCCNc1cnccn1,-3.85,-5.41,2.13,13.2,-2.17,-2.4,3.96,-1.56,4.43,13.6,-3.88
O=C(C1CCOCC1)N1CCc2ncnc(-c3ccc(F)cc3)c2CC1,-1.29,2.67,4.73,2.72,-1.35,-2.33,8.89,-4.53,0,-2.5,-3.02
O=c1[nH]c2c(c(=O)n1C1CCCCC1)CCC2Nc1ccccc1Cl (configuration not stated),-2.47,6.67,-9.22,-1.39,4.71,92.1,5.36,33.1,-9.52,-7.69,-11.3
CN(CCCc1ccccc1)Cc1nc2c(cnn2C)c(=O)[nH]1,-1.94,8.11,-7.46,-2.26,-7.26,2.4,5.95,18.9,4.43,13.6,-1.12
CC(C)(C)C(=O)NS(=O)(=O)c1ccc(C#N)cc1C(F)(F)F,-3.4,8.11,-4.85,3.66,-0.849,2.81,1.8,7.18,1.48,11.1,-3.67
